Yeast superoxide – lowers age-related superoxide in aged yeast cells. S. cerevisiae aged cells, superoxide DHE fluorescence; active compounds read low. superoxide response (% of plate mean), % at 10 µM. 330,000 tested, 0.18% active. AID 2690;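 active = superoxide response under a set limit, about three screen SD below normal, cut at about 65% in these data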;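 note: yeast aged for seven days with compound at 30 °C before DHE staining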
aDG glyco up – alpha-DG glycosylation activation. Pro5-aDG cells, alpha-DG glycosylation AlphaScreen (IIH6); 0% Pro5, 100% B10-LARGE cell signal. activation, % at 10 µM. 360,000 tested, 0.22% active. AID 624168;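 active = activation of at least 8% versus controls, or a plate z-score of at least 8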;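 note: Pro5 are CHO cells carrying HIG-tagged alpha-DG that lacks glycosylation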
FAS-TE inh – blocks the thioesterase domain of human fatty acid synthase; recombinant FAS-TE, OMFH fluorogenic substrate, fluorescence endpoint; 360,000 tested, 0.67% active; P49327; inhibition, % at 15 µM;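 active = compounds whose normalised, plate-corrected inhibition of enzyme fluorescence in the single-dose primary screen is 50% or more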
Target sequence (P49327 whole entry, looked up, the tested form may be a part): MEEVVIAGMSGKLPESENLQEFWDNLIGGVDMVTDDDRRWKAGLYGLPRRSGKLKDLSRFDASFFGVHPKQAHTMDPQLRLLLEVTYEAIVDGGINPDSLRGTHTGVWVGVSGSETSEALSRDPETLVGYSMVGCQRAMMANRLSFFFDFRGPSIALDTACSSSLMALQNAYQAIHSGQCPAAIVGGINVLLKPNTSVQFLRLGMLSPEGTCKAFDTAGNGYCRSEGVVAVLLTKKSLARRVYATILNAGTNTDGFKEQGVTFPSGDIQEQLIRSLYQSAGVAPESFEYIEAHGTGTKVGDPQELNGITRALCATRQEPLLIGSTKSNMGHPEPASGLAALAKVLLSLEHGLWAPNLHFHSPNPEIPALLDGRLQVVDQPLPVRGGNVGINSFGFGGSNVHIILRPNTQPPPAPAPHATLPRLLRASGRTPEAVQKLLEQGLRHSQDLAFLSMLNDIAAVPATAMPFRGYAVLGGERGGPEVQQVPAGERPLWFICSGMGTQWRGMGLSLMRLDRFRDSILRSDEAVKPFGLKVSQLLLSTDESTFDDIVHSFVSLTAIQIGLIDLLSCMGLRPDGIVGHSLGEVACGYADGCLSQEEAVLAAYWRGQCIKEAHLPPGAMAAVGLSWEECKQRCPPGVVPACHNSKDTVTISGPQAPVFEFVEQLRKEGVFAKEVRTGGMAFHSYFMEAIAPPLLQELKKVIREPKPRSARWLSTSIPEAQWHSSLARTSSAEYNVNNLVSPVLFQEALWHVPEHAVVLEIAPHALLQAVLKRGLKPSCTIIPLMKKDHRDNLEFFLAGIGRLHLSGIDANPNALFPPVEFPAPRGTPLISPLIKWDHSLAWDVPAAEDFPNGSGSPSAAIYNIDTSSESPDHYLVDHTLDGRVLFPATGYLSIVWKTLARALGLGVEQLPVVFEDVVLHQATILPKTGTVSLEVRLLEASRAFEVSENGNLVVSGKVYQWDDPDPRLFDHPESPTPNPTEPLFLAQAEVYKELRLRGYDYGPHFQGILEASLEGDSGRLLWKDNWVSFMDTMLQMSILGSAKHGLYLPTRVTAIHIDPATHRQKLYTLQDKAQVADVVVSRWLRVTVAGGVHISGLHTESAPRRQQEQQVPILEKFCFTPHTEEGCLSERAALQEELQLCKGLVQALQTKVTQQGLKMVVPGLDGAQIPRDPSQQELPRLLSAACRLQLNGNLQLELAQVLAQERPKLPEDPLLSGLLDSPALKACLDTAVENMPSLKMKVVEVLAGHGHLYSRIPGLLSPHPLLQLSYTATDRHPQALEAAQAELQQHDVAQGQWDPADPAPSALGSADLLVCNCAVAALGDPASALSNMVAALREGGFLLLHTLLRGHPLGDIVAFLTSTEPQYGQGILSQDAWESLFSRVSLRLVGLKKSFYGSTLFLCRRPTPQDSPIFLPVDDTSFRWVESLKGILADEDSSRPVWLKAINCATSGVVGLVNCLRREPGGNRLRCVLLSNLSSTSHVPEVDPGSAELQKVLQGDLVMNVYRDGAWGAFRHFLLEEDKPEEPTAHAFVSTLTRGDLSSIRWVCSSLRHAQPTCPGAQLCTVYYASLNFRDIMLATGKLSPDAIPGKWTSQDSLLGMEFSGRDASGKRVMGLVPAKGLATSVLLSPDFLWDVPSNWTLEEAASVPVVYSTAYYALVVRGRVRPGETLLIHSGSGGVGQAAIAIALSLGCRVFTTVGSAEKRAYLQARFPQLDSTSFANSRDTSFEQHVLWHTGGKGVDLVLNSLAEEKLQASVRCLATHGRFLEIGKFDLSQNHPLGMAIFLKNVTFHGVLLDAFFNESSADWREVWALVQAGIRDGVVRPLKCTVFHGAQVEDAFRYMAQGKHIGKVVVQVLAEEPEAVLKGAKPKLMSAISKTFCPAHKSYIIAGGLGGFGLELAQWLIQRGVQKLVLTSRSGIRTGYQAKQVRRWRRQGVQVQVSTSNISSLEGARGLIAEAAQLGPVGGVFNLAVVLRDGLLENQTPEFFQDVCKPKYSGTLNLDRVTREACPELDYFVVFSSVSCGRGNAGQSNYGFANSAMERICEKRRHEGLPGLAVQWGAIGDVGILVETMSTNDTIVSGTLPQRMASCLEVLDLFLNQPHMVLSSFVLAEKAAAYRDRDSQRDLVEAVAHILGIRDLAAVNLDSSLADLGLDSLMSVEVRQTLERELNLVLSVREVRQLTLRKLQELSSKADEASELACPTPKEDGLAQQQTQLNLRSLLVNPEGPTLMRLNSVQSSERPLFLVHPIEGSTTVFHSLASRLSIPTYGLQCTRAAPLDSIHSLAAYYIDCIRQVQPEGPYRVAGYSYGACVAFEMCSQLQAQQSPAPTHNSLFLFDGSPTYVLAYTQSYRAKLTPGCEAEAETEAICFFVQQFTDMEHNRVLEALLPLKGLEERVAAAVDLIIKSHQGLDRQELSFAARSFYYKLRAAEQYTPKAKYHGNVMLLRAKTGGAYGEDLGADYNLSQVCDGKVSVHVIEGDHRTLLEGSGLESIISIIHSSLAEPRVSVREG
SUMO Mot1 rescue – inhibitors of SUMOylation pathway: yeast Mot1-301 growth rescue | S. cerevisiae Mot1-301 growth rescue, ATP luminescence, 38.5C; percent above DMSO median, 100 means doubled | growth rescue, % at 18.8 µM | 320,000 tested, 1% active;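 active = every valid replicate shows activation above 250% relative to neutral control wells; inactive = the rest, any valid replicate at or below 250%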
MPTP block – blocks calcium-induced mitochondrial swelling. isolated mouse mitochondria, Ca2+ swelling absorbance, 30 min. inhibition, % at 10 µM. 360,000 tested, 1.4% active;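 active = inhibition of 50% or more, scaled per plate between neutral and stimulator controls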
H9c2 protect – myocardial damage modulation in H9c2 cells | protection from H2O2 cell death, % at 20 µM | AID 588492 | 360,000 tested, 0.63% active | H9c2 cardiomyocytes, H2O2 injury protection, ATPLite, 2 h;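 active = compounds giving at least 50% protection of heart cells from peroxide-induced death in the single-dose screen, raw or plate-pattern-corrected value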
FAS-TE inh conf – confirmation of human fatty acid synthase thioesterase inhibitors. shares compounds with FAS-TE inh. inhibition, % at 15 µM. 2,300 tested, 45% active. recombinant FAS-TE, OMFH fluorogenic substrate, fluorescence. AID 624325;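 active = compounds inhibiting the enzyme by at least 50% at 15 µM in any one of the replicates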
Rh123 counter – Rhodamine 123 counter-screen of mitochondrial pore hits. 5,000 tested, 78% active. inhibition, % at 10 µM. AID 624504. shares compounds with MPTP block. isolated mitochondria, membrane potential, Rhodamine 123 fluorescence; in the data active = inhibition above about 22%
MPTP abs DR – MPTP inhibition, dose response swelling confirmation. shares compounds with MPTP block. IC50, µM. isolated mitochondria swelling, absorbance. 780 tested, 58% active; in the data active = IC50 below about 20 µM
MPTP cs DR – counter-screen for mitochondrial permeability transition pore inhibitors, dose response; shares compounds with MPTP block; isolated mitochondria counterscreen, fluorescence read-out; IC50, µM; 780 tested, 49% active; AID 651564; in the data active = IC50 below about 80 µM
Each line names hits and unclear results; the compound was inactive in the other large screens (follow-up assays come after a bar, where shown). Shown are actives, neighbours in structure and some others; about 3.8% of the full set was active somewhere.

O=C(Nc1ccc(OC(F)(F)F)cc1)Nc1cccc([N+](=O)[O-])c1	FAS-TE inh 73.4, MPTP block 74.7 | FAS-TE inh conf 48.6 | Rh123 counter 64.2
CC(C)c1ccc(NC(=O)c2snc3ccc(Cl)cc23)cc1	FAS-TE inh 58.2, MPTP block 74.2 | FAS-TE inh conf inactive | Rh123 counter 73.8
CCC(C)c1ccc2oc(-c3ccc(NC(=O)Cn4cnc5c(=O)n(C)c(=O)n(C)c54)cc3)nc2c1 (stereo not given)	FAS-TE inh 72.9, MPTP block 84.1 | FAS-TE inh conf inactive | Rh123 counter inactive | MPTP abs DR inactive | MPTP cs DR 41.4
O=C(N/N=C/c1sc(N2CCOCC2)nc1-c1ccccc1)c1ccccc1Cl	none
COc1ccc(N2C(=O)CC(Nc3ccc(C)cc3)C2=O)cc1 (stereo not given)	none (no result: SUMO Mot1 rescue)
O=C(COC(=O)COc1ccccc1)Nc1ncc([N+](=O)[O-])s1	none
Cc1ccc([C@H]2C(C(=O)O)=CCN2S(=O)(=O)c2ccc(C)cc2)cc1	none (no result: Yeast superoxide, FAS-TE inh, SUMO Mot1 rescue, H9c2 protect)
CC(C)N(Cc1ccc(F)cc1)C(=O)c1cc2ccccc2oc1=O	none
O=C(CSc1nc2nc(-c3cccs3)cc(C(F)(F)F)c2c(=O)[nH]1)Nc1c(F)c(F)c(F)c(F)c1F	FAS-TE inh 50.2, MPTP block 55.0 | FAS-TE inh conf inactive | Rh123 counter 70.0
CCOC(=O)[C@@H]1[C@H]2COc3ccc(Br)cc3[C@@H]2N2C(=O)N(c3ccc(C)cc3)C(=O)[C@]12C	none
CC(C)[C@@H](N)C(=O)NC[C@H]1O[C@@H](n2cnc3c(N)ncnc32)[C@H](O)[C@@H]1O	none (no result: SUMO Mot1 rescue)
Cc1cc(Br)ccc1NC(=O)C(C)c1ccc([N+](=O)[O-])cc1 (stereo not given)	FAS-TE inh 55.6, MPTP block 54.5 | FAS-TE inh conf 51.4 | Rh123 counter 68.9
Oc1ccc(Cl)cc1Sc1cc(Cl)ccc1O	FAS-TE inh 88.4, MPTP block 70.0 (no result: Yeast superoxide, SUMO Mot1 rescue) | FAS-TE inh conf 97.7 | Rh123 counter 68.3
Cc1nn(CCc2nn[nH]n2)c2nc(-c3ccc(C4CCCCC4)cc3)cc(C(F)(F)F)c12	FAS-TE inh 69.2, MPTP block 59.1 | FAS-TE inh conf inactive | Rh123 counter 25.6
O=C(Nc1ccc(Cc2ccncc2)cc1)c1ccc(Cl)c([N+](=O)[O-])c1	FAS-TE inh 55.7, MPTP block 53.9 | FAS-TE inh conf 62.5 | Rh123 counter 75.2
O=C(/C=C/c1cccc([N+](=O)[O-])c1)NCCSCc1ccc(Cl)cc1	FAS-TE inh 54.4, MPTP block 51.4 | FAS-TE inh conf 50.8 | Rh123 counter 64.0
CCOC(=O)c1nc(NNC(=O)c2ccc([N+](=O)[O-])cc2)sc1C	FAS-TE inh 52.8, MPTP block 78.3 | FAS-TE inh conf inactive | Rh123 counter 67.4
Cc1ccc(NC(=S)NCc2ccccc2)cc1[N+](=O)[O-]	FAS-TE inh 64.2, MPTP block 98.6 | FAS-TE inh conf inactive | Rh123 counter 91.2
CCOC(=O)c1ccc(S(=O)(=O)N2CCN(CCc3ccncc3)CC2)cc1	none
Cc1cc(C)n(C(=O)/C(C#N)=N/Nc2cc(Cl)cc(Cl)c2)n1	FAS-TE inh 52.8, MPTP block 103.0 (no result: SUMO Mot1 rescue) | FAS-TE inh conf inactive | Rh123 counter 93.6
O=C(NN1C(=O)NC2(CCCCC2)C1=O)c1cc2ccccc2o1	none
C[C@]12C(=O)N(c3cccc(F)c3)C(=O)N1[C@@H]1c3ccccc3OC[C@@H]1[C@H]2c1ccccc1	none
COc1cc(C2(C)SCCCS2)cc(OC)c1OC	none (no result: Yeast superoxide, SUMO Mot1 rescue, H9c2 protect)
O=c1c(O)c(-c2ccccc2)oc2ccccc12	none (no result: Yeast superoxide, SUMO Mot1 rescue)
CCOC(=O)c1c(CN2CCNCC2)nc2ccc(Cl)cc2c1-c1ccccc1	none (no result: Yeast superoxide, SUMO Mot1 rescue)
NC(=S)n1[nH]c(-c2ccc([N+](=O)[O-])cc2)c(N=Nc2ccc(Cl)cc2)c1=O	FAS-TE inh 66.1, MPTP block 105.8 (no result: Yeast superoxide, SUMO Mot1 rescue) | FAS-TE inh conf 39.7 | Rh123 counter 93.0
Cc1cccc(CN2CCN(C3CN(Cc4cn(Cc5cccc(C(F)(F)F)c5)nn4)S(=O)(=O)C3)CC2)c1 (stereo not given)	none (no result: Yeast superoxide, SUMO Mot1 rescue, H9c2 protect)
CCNC(=O)NC(=O)COC(=O)c1cccc(S(=O)(=O)N2CC3(C)CC2CC(C)(C)C3)c1 (stereo not given)	none
CC(C)(C)OC(=O)NCCCC[C@H](NC(=O)c1[nH]cnc1C(=O)N[C@@H](Cc1ccccc1)C(=O)OC(C)(C)C)C(=O)OC(C)(C)C	none
COc1ccc(C(C)=NNc2ccc([N+](=O)[O-])cc2S(=O)(=O)Nc2ccccc2C(=O)O)c(OC)c1	FAS-TE inh 71.4, MPTP block 86.5 | FAS-TE inh conf 67.8 | Rh123 counter 37.6
CCn1nnc2cc(C(=O)Nc3cc(Cl)ccc3C)ccc21	none
O=[N+]([O-])c1ccc(Sc2n[nH]c(-c3ccc(Cl)cc3Cl)n2)nc1	FAS-TE inh 62.8, MPTP block 90.4 | FAS-TE inh conf 59.9 | Rh123 counter inactive | MPTP abs DR 19.8 | MPTP cs DR 5.76
O=C(CCSc1ccccc1Cl)Nc1cccc([N+](=O)[O-])c1	FAS-TE inh 52.4, MPTP block 89.0 | FAS-TE inh conf inactive | Rh123 counter 84.1
Cc1nnc(NC(=O)c2cccc(S(=O)(=O)N3CCOCC3)c2)s1	none
O=C1S/C(=C\c2ccc(O)c([N+](=O)[O-])c2)C(=O)N1Cc1cccc([N+](=O)[O-])c1	FAS-TE inh 78.4, MPTP block 99.8 | FAS-TE inh conf 51.2 | Rh123 counter 61.0
O=[N+]([O-])c1cc(S(=O)(=O)Nc2cccc(C(F)(F)F)c2)ccc1-n1nnc2ccccc21	FAS-TE inh 65.7, MPTP block 92.2 | FAS-TE inh conf 79.6 | Rh123 counter 84.0
COc1ccc(Cl)cc1NC(=O)C1CCCN(S(C)(=O)=O)C1 (stereo not given)	none
N#CC1(NC(=O)COC(=O)CN2C(=O)c3ccccc3C2=O)CCCCC1	none
CN(CC(=O)Nc1ccc(Cl)c(Cl)c1)C(=O)C12CC3CC(CC(C3)C1)C2	FAS-TE inh 54.1, MPTP block 64.2 | FAS-TE inh conf inactive | Rh123 counter 82.5
CCCOC(=O)/C(=C\C=C\c1ccccc1)NC(=O)c1ccccc1	none
